Measured potencies and affinities stand elsewhere. The source made the active and inactive calls. No rule for the calls is given here.

The assay can be described thus: VEEV TC 83 cytopathic effect inhibition, infected cells, confirmatory screen (AID 602241). The note with it: VEEV TC-83 infected cells; series mostly up to 50 µM. A general note: Cytopathic effects are the visible damage that an infection or toxin causes in cultured cells.

Consider `O=C(Oc1ccc2ccccc2c1Br)N1CCCCCC1`, for which the result was inactive.
The result for `O=c1c2cc([N+](=O)[O-])ccc2nc(CN2CCN(c3ccccc3)CC2)n1-c1ccccc1F` reads “inactive”.

The values are drawn from PubChem BioAssay AID602241 (Southern Research Specialized Biocontainment Screening …, 2012).
